From PubChem BioAssay

experiment: osmotic lysis modulators in infected erythrocytes, primary screen, PSAC antagonist project, cell-based, P. falciparum Indochina, OD700, 3 h (AID 1156); conditions: higher = more signal, called active from +8 up or from −8 down

z-score, inactive:
CCCCC(=C=CC[C@@H](O)c1cccc(OCCO)c1)CCO 0.842
C=CCOC(=O)[C@@H]1[C@H]2C(=O)O[C@H](c3ccccc3)[C@H](c3ccccc3)N2[C@H](c2ccc(OCCOC(=O)[C@H]3C[C@H]4C(=O)NCC(=O)N4[C@H]3c3ccc(O)cc3)cc2)[C@@]12C(=O)Nc1ccc(I)cc12 0.345
CN1C=C(C(=O)OCCS(C)(=O)=O)C(C(=O)OCCS(C)(=O)=O)=CC(CCCO)=CC1c1ccc(CN2CCCC2)cc1 (centres undefined) -0.203
COCCOC(=O)N1C(=O)[C@@]2(c3cc(C#CC4(O)CCCCCC4)ccc31)[C@H](C(=O)N1CCc3cc(OC)c(OC)cc3C1)[C@H]1C(=O)O[C@H](c3ccccc3)[C@H](c3ccccc3)N1[C@@H]2c1ccc(O)cc1 1.89
O=C1O[C@@H](c2ccccc2)[C@@H](c2ccccc2)N2[C@@H](c3ccc(OCCO)cc3)[C@]3(C(=O)Nc4ccc(C#CCCO)cc43)[C@@H](C(=O)Nc3nc4ccccc4s3)[C@H]12 -1.53
COCCCNC(=O)[C@@H]1c2ccccc2C(=O)N(C2CCCCC2)[C@H]1c1ccc(CO)cc1 0.65
C=CC[C@]1(C(=O)NCc2ccccc2)COC(c2ccc(OCCCO)cc2)=N1 1.44
CN(C)CCCNC(=O)[C@@]1(Cc2ccccc2I)c2ccccc2C(=O)N(Cc2ccccc2)[C@H]1c1ccc(CO)cc1 -1.26
COc1cccc(OC)c1C(=O)O[C@H]1[C@@H]2OC(=O)[C@H](Cc3cccc(Br)c3)C/C=C/C[C@@H](Cc3cccc(Br)c3)C(=O)O[C@H]2[C@@H](OC)O[C@@H]1CO -1.53
